Screen size: about 310,000 compounds; about 2,200 (0.71%) showed an effect of 50% or more. The effect is printed as a negative number. The entries come from a sample that favours strong results as a whole.
Target: human ether-à-go-go-related gene (hERG) potassium channel (human, UniProt Q12809)
Assay: primary screen, population patch clamp on CHO cells stably expressing hERG; higher = less effect of the substance

Sequence of human ether-à-go-go-related gene (hERG) potassium channel (Q12809 whole entry, looked up): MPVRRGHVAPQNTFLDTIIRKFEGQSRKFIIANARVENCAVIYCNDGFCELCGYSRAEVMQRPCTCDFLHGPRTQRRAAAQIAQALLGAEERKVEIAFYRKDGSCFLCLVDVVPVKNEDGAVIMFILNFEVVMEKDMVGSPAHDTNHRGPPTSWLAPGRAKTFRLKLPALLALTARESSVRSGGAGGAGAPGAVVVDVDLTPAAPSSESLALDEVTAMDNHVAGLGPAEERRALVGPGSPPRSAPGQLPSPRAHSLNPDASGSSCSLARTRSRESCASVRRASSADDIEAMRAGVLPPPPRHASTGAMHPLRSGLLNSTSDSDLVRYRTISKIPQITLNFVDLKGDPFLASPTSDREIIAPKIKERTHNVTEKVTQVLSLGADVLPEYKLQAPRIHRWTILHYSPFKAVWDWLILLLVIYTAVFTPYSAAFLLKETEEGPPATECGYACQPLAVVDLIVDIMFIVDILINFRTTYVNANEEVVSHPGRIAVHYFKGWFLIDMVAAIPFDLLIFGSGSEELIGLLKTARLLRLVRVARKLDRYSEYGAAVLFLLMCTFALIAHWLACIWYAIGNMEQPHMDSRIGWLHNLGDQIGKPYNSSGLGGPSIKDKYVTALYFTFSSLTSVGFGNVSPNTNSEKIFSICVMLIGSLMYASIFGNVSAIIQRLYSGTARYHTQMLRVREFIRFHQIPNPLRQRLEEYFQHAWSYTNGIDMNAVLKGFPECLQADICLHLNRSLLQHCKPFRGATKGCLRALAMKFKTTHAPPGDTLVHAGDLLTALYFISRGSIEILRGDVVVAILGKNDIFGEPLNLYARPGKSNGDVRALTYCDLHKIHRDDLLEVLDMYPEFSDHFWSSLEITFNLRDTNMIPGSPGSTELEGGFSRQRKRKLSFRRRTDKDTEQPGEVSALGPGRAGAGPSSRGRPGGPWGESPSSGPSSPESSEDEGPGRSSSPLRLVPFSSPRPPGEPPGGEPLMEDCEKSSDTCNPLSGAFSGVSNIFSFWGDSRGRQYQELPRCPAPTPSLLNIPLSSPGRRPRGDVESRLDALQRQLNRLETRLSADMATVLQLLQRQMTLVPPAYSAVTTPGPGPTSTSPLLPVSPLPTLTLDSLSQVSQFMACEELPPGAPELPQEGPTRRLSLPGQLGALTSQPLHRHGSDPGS

SMILES | hERG current change (%, negative = inhibition) at 1uM
CCOC(=O)CSc1nc2ccccc2c(=O)n1Cc1ccco1 | 0.785%
CCOc1ccc(CNC(=O)C2CCCN(c3nnc(C)c4c(C)n(-c5ccccc5)nc34)C2)cc1 (stereo not drawn) | 8.87%
COc1ccccc1N1CCN(CCCCCCOc2ccc(F)cc2)CC1 | -7.53%
Cc1ccc(S(=O)(=O)N2CCN(C(=O)CCC(=O)N3CCc4ccccc43)CC2)cc1 | 3.11%
COc1cccc(CC2(CO)CCCN(Cc3cc(F)ccc3-n3cccn3)C2)c1 (stereo not drawn) | -85.1%
O=C(NNC(=O)c1ccccc1[N+](=O)[O-])c1csc(N2CCOCC2)n1 | 0.109%
O=C(N/N=C/c1cccc([N+](=O)[O-])c1O)C(O)(c1ccccc1)c1ccccc1 | 18.6%
Cc1ccccc1OCC(O)CN1CCN(CCN2C(=O)c3cccc4cccc(c34)C2=O)CC1 (stereo not drawn) | -17.3%
COc1c(C)cc(C(=O)C2CCCN(Cc3cccc4nccnc34)C2)cc1C (stereo not drawn) | -21.2%
Cc1c(C(=O)OCC(=O)NCc2ccco2)oc2ccccc12 | 10.1%
NS(=O)(=O)c1ccc(NC(=O)CSc2nc(Nc3ccccc3)nc(N3CCOCC3)n2)cc1 | 24.9%
O=C(NCCN1CCN(C(=O)c2ccc(Br)cc2)CC1)c1ccc(Br)cc1 | -63.5%
COc1ccc(-c2cc(-c3ccco3)[nH]c(=O)c2C#N)cc1OC | 13.5%
CCOC(=O)C1(CCOc2ccccc2)CCN(Cc2cccc(OCCO)c2)CC1 | -84.4%
Cc1ccccc1-c1ccc(/C=C2/SC(N3CCOCC3)=NC2=O)o1 | -3.7%
O=C(Cc1coc2cc3c(cc12)CCC3)NC1CCCCCCC1 | 0.112%
CCCCCn1cc(C(=O)C(=O)N2CCOCC2)c2ccccc21 | 7.53%
Cc1nc(C)c(-c2ccccc2)c(=O)[nH]1 | 12.8%
COc1ccc(C(=O)C2CCCN(Cc3cn[nH]c3-c3ccc(F)cc3)C2)cc1OC (stereo not drawn) | -25.9%

SMILES | hERG current change (%, negative = inhibition) at 1uM
COc1cccc(NC(=O)CN2CCN(c3ccc(F)cc3)CC2)c1 | 2.77%
CCOC(=O)C1CCN(Cc2cn[nH]c2-c2ccccc2)CC1.O=C(O)C(=O)O | 14.2%
O=C1C=C(c2ccc(-c3ccccc3)cc2)C[C@@H](c2ccc(F)cc2)C1 | 6.09%
CCCN(CCC)C(=O)c1oc2ccccc2c1NC(=O)Cc1cccc(OC)c1 | 19.2%
CNc1nc2cc([N+](=O)[O-])c([N+](=O)[O-])cc2nc1NC | -3.16%
OCC1(Cc2ccccc2)CCCN(C2CCCC2)C1 (stereo not drawn) | -3.43%
O=C(Cn1nnc(-c2ccccc2-n2cnnn2)n1)c1ccccc1 | 5.12%
O=C(O)CCN1C(=O)c2ccccc2C1=O | 19.2%
O=C(c1ccc(-c2ccccc2)c(F)c1)C1CCCN(CCCn2cccn2)C1 (stereo not drawn) | -38.6%
Cc1nc2ccccc2c2oc(C(=O)N3CCN(C(=O)c4ccco4)CC3)cc12 | -23.2%
Cc1cc(=O)[nH]c(N/N=C/c2c(C)nn(-c3ccc(F)cc3)c2Cl)n1 | -3.02%
Brc1ccc(CN2C3=NCCCN3c3ccccc32)cc1.Cl | -55.6%
OCCC1CN(Cc2nc(-c3ccccc3)cs2)CCN1CCc1ccccc1 (stereo not drawn) | -42.8%
Cc1cc(N2CCN(S(=O)(=O)c3ccc(C)c(C)c3)CC2)c2ccccc2n1 | -18.3%
C/C(=N\NC(=O)c1cccc(F)c1)c1ccc(NC(=O)Cc2ccccc2)cc1 | 12.8%
COc1ccc(OCC(O)Cn2c(=N)n(Cc3ccccc3)c3ccccc32)cc1.Cl (stereo not drawn) | -76.6%
CCCCCCCC(=O)Nc1ccc(C(=O)N/N=C/c2cccc([N+](=O)[O-])c2)cc1 | 12.6%
CCCCNC(=O)N1CCN(Cc2ccc(F)cc2)CC1 | 9.29%
O=C1/C(=C2\C(=O)N(Cc3ccc(F)cc3)c3ccccc32)SC(=S)N1CCS(=O)(=O)O | 10.6%

SMILES | hERG current change (%, negative = inhibition) at 1uM
O=C(NCc1ccco1)c1c2c(nc3ccccc13)CCC2 | 3.32%
COc1ccc(CN2CCN(Cc3ccccc3C(F)(F)F)CC2)c(OC)c1.O=C(O)C(=O)O | -39.5%
COC(=O)c1ccccc1NC(=O)CNc1cc(Cl)ccc1N1CCOCC1 | -0.671%
O=C(c1ccco1)N1CCN(Cc2nnc(-c3cccc(Cl)c3)o2)CC1 | -13.8%
CC(=O)c1ccc(S(=O)(=O)N2CCN(CC(=O)Nc3ccccc3C(=O)NC3CC3)CC2)cc1 | -43.4%
CC(=O)c1ccc(S(=O)(=O)N2CCCC(N(C)CCc3ccccc3)C2)cc1 (stereo not drawn) | -78.7%
Cc1ccc(-c2nnn(CC(=O)N(c3ccc4c(c3)OCCO4)C(C(=O)NCC3CCCO3)c3ccc(F)cc3)n2)o1 (stereo not drawn) | 10.9%
COc1ccc(/C=C(\NC(=O)c2ccc([N+](=O)[O-])cc2)C(=O)NCCCN2CCOCC2)cc1 | -41%
CCOC(=O)C1(CCc2ccccc2)CCN(Cc2ccc(OC)cc2)CC1 | -86.9%
O=C(NC1CCN(Cc2ccccc2)CC1)c1ccccc1 | 2.84%
O=C(c1ccco1)N1CCN(C(=O)C2CC(c3ccc(Cl)cc3)=NO2)CC1 (stereo not drawn) | -66.5%
COc1ccc(CN2CCOCCOCCOCC2)cc1 | -21.8%
CCCCN(C(=O)c1ccc(C)c(S(=O)(=O)N2CCOCC2)c1)c1c(N)n(CC(C)C)c(=O)[nH]c1=O | -57.9%
CC(=O)[O-].[K+].c1ccc2c(c1)OCCOCCOc1ccccc1OCCOCCO2 | -80.7%
Cc1ccc(-c2nn(-c3ccccc3)cc2C(=O)NCC2CCCO2)cc1 (stereo not drawn) | 1.49%
O=C(c1cncc(Br)c1)N1CCN(c2ccc(N3CCOCC3)nn2)CC1 | 9.87%
CCOc1ccc(N(CC(=O)N/N=C/c2cccnc2)S(C)(=O)=O)cc1 | 12.9%
Cc1cc(C(C)(C)C)ccc1OCCN(C)C | -15.1%
CNCCOc1nc(N2CCOCC2)nc(C)c1[N+](=O)[O-] | 10.1%

Reference: PMC4336329 (PLoS ONE, 2015)
